Data from PubChem BioAssay AID1159580 (chemical genetic matrix, 2015).
Hit rate of the full screen: of about 5,500 compounds, about 2,000 (36%) were called active. Another 18% or so got no clear call; they are omitted. Cut-off read from the data, not from the text of the source: active = normalized growth mostly below about 0.91 (no sharp cut-off); inconclusive = no clear call, values can overlap the other calls; inactive = mostly above about 0.92. The list shows a part of the results.

Test: chemical genetic growth profiling, strain panel (AID 1159580);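 note: tested at 20 µM; growth read once vehicle control cultures reached saturation at 30 °C; 1 = growth at the plate median or of vehicle wells; lower values mean less growth of the strain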
Conditions: S. cerevisiae deletion strains, growth OD

Measured: normalized growth

O=c1c(-c2ccc3c(c2)OCO3)coc2cc(O)ccc12
inactive: locus YAL013W, strain DEP1, hits give low values 1 | locus YAL021C, strain ccr4, hits give low values 0.994 | locus YAL026C, strain drs2, hits give low values 1 | locus YAL030W, strain snc1, hits give low values 0.991 | locus YBL061C, strain skt5, hits give low values 0.99 | locus YBR009C, strain hhf1, hits give low values 0.978 | locus YBR021W, strain FUR4, hits give low values 0.991 | locus YBR023C, strain chs3, hits give low values 0.996 | locus YBR171W, strain sec66, hits give low values 1 | locus YBR229C, strain ROT2, hits give low values 0.989 | locus YBR231C, strain swc5, hits give low values 0.985 | locus YBR279W, strain paf1, hits give low values 0.994 | locus YCL011C, strain gbp2, hits give low values 0.999 | locus YCL016C, strain dcc1, hits give low values 0.993 | locus YCL029C, strain bik1, hits give low values 0.969 | locus YCL061C, strain MRC1, hits give low values 0.998 | locus YCL069W, strain vba3, hits give low values 1 | locus YCR088W, strain abp1, hits give low values 0.998 | locus YDL005C, strain med2, hits give low values 0.984 | locus YDL035C, strain GPR1, hits give low values 1 | locus YDL040C, strain nat1, hits give low values 0.993 | locus YDL074C, strain BRE1, hits give low values 1.04 | locus YDL101C, strain DUN1, hits give low values 0.998 | locus YDL134C, strain PPH21, hits give low values 1 | locus YDL185W, strain tfp1, hits give low values 0.981 | locus YDL192W, strain arf1, hits give low values 0.977 | locus YDR001C, strain nth1, hits give low values 1.01 | locus YDR069C, strain doa4, hits give low values 0.977 | locus YDR101C, strain arx1, hits give low values 0.98 | locus YDR137W, strain rgp1, hits give low values 0.979 | locus YDR150W, strain NUM1, hits give low values 0.995 | locus YDR159W, strain sac3, hits give low values 0.96 | locus YDR162C, strain NBP2, hits give low values 1.01 | locus YDR195W, strain ref2 0.957 | locus YDR297W, strain sur2, hits give low values 0.989 | locus YDR318W, strain mcm21, hits give low values 0.972 | locus YDR334W, strain swr1, hits give low values 1 | locus YDR335W, strain msn5, hits give low values 1 | locus YDR388W, hits give low values 0.973 | locus YDR392W, strain spt3, hits give low values 0.919 | locus YDR502C, strain sam2, hits give low values 0.992 | locus YEL003W, strain gim4, hits give low values 1 | locus YEL037C, strain rad23, hits give low values 1 | locus YEL061C, strain CIN8 (second series), hits give low values 1.01 | locus YEL061C, strain CIN8, hits give low values 0.998 | locus YER015W, strain faa2, hits give low values 0.99 | locus YER016W, strain bim1, hits give low values 0.988 | locus YER110C, hits give low values 0.979 | locus YER111C, strain swi4, hits give low values 1 | locus YER155C, strain BEM2 (second series), hits give low values 0.974 | locus YER155C, strain BEM2, hits give low values 0.995 | locus YER167W, strain BCK2, hits give low values 0.983 | locus YFR010W, strain ubp6, hits give low values 1 | locus YGL078C, strain dbp3, hits give low values 0.98 | locus YGL086W, strain mad1, hits give low values 0.983 | locus YGL167C, strain pmr1, hits give low values 0.988 | locus YGL173C, strain kem1, hits give low values 0.995 | locus YGL227W, strain vid30, hits give low values 1 | locus YGL240W, strain doc1, hits give low values 0.952 | locus YGL248W, strain PDE1, hits give low values 0.991 | locus YGL253W, strain hxk2, hits give low values 1 | locus YGR078C, strain PAC10, hits give low values 1.01 | locus YGR135W, strain pre9, hits give low values 0.987 | locus YGR229C, strain SMI1, hits give low values 1.03 | locus YGR252W, strain gcn5, hits give low values 0.932 | locus YHR013C, strain ard1, hits give low values 0.96 | locus YHR027C, strain rpn1, hits give low values 0.994 | locus YHR030C, strain SLT2, hits give low values 0.998 | locus YHR079C, strain IRE1 (second series), hits give low values 0.964 | locus YHR094C, strain hxt1, hits give low values 0.981 | locus YHR129C, strain ARP1, hits give low values 1 | locus YHR142W, strain chs7, hits give low values 1.01 | locus YHR200W, strain rpn10, hits give low values 0.978 | locus YIL066C, strain RNR3, hits give low values 0.998 | locus YIL073C, strain SPO22, hits give low values 0.93 | locus YIL125W, strain kgd1, hits give low values 0.993 | locus YIR030C, strain dcg1, hits give low values 0.984 | locus YJL092W, strain hpr5, hits give low values 1.01 | locus YJL095W, strain BCK1 (second series), hits give low values 0.989 | locus YJL095W, strain BCK1, hits give low values 1.04 | locus YJL115W, strain asf1, hits give low values 0.995 | locus YJL129C, strain trk1, hits give low values 0.99 | locus YJL134W, strain LCB3, hits give low values 0.991 | locus YJL154C, strain vps35, hits give low values 1.01 | locus YJL164C, strain tpk1, hits give low values 0.979 | locus YJL166W, strain qcr8, hits give low values 0.974 | locus YJL168C, strain set2, hits give low values 0.983 | locus YJL187C, strain SWE1 (second series), hits give low values 1 | locus YJL187C, strain SWE1, hits give low values 0.987
